Laboratory results: PubChem BioAssay (NCI)
The panel holds about 83,000 compounds, 20% with a hit somewhere; the sample as a whole holds those more often.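 Values shown are percent growth following 48 h exposure of cells in 96-well plates to a single concentration of compound; below 10 was considered active.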 Values without a mark were called inactive. Active and inactive are the calls of the source.

Columns and labels:
Experiment in all cases: NCI-60 one-dose screen, 48 h (100 = growth as untreated, 0 = no growth, -100 = all killed)
Conditions in all cases: 10 µM unless noted
[1] = test system: DU-145 prostate
[2] = test system: K-562 leukemia
[3] = test system: MALME-3M melanoma
[4] = test system: MDA-MB-231 breast
[5] = test system: RXF 393 renal
[6] = test system: SF-268 CNS
[7] = test system: SF-295 CNS
[8] = test system: SF-539 CNS
[9] = test system: UACC-257 melanoma
[10] = test system: M14 melanoma
[11] = test system: HCT-15 colon
[12] = test system: HT29 colon
[13] = test system: SNB-75 CNS
[14] = test system: SNB-19 CNS
[15] = test system: U251 CNS
[16] = test system: PC-3 prostate
[17] = test system: SK-MEL-5 melanoma
[18] = test system: UACC-62 melanoma
[19] = test system: LOX IMVI melanoma
[20] = test system: SK-MEL-28 melanoma

| Compound | growth [1] | growth [2] | growth [3] | growth [4] | growth [5] | growth [6] | growth [7] | growth [8] | growth [9] | growth [10] | growth [11] | growth [12] | growth [13] | growth [14] | growth [15] | growth [16] | growth [17] | growth [18] | growth [19] | growth [20] |
| --- | --- | --- | --- | --- | --- | --- | --- | --- | --- | --- | --- | --- | --- | --- | --- | --- | --- | --- | --- | --- |
| CNC(=O)c1cccc2cc(Oc3ccnc4cc(OCC5(N)CC5)c(OC)cc34)ccc12 | 77.7% | 19.5% | 74.3% | 60.8% | 39.8% | 52.4% | 58.4% | 12.6% | 90.2% | 56.1% | 57.8% | 34.6% | 26.7% | 67.6% | 66.4% | 66.9% | 76.5% | 82.2% | 46.3% | 87% |
| CC/C=C\C[C@H]1C/C=C2/C(=O)C=C[C@@H]2C/C=C\CCCC(=O)O1 | -10.9% (active) | 1.56% (active) | -15.3% (active) | 1.26% (active) | -57.1% (active) | -0.852% (active) | -19.8% (active) | 5.18% (active) | -12.7% (active) | -17.4% (active) | -33.8% (active) | -29.2% (active) | 47% | 12.6% | -80.9% (active) | -42.6% (active) | -88.4% (active) | -57.6% (active) | -76.1% (active) | -28.6% (active) |
| CCS(=O)(=O)N1CCN(c2ccc(Nc3ncc(C(N)=O)c(NC4CC4)n3)cc2)CC1 | 88.5% | 56.4% | 76.7% | 69.6% | 25.8% | 75.5% | 61.9% | 53.5% | 101% | 59.5% | 58.2% | 76.2% | 88% | 105% | 93.4% | 92.4% | 66.8% | 101% | 73.7% | 83.3% |
| COc1cc2ncnc3c2cc1OCCCCCN(C)Cc1ccc(Br)cc1N3 | 31.1% | 26.1% | 71.8% | 63.7% | 69.3% | 65.1% | 78.7% | 88.6% | 31.5% | 36.9% | 19.5% | 28.9% | 74.5% | 88.4% | 68.6% | 39% | 72.7% | 43.8% | 32.8% | 74.8% |
| COc1cc2c(cc1OCCCN1Cc3ccc(OCCCCC(=O)N4CCC(CCN5CCCC5)CC4)cc3C1)N=C(N)C21CCCC1 | 95.2% | 4.85% (active) | 44% | 87.1% | 90.2% | 85.8% | 101% | 54.7% | 85.1% | 58.2% | 102% | 9.48% (active) | 60.3% | 103% | 79.2% | 79.9% | 55.3% | 106% | 64% | 97.9% |
| Cc1cc(Nc2ncnc3ccc(NC4=NC(C)(C)CO4)cc23)ccc1Oc1ccn2ncnc2c1 | 35.2% | 10% | -8.78% (active) | -4.62% (active) | 0.527% (active) | 41.8% | 52.7% | 30.4% | 4.04% (active) | 8.95% (active) | 47.9% | 5.46% (active) | 39% | 44.3% | 36.2% | 41.3% | 19.2% | 14.3% | 11.2% | 12.9% |
| CC(=O)NCC(=O)N1[C@@H]2CC[C@H]1c1ccc(Nc3ncc(C(F)(F)F)c(NC4CCC4)n3)cc12 | 41.7% [2.5 µM] | 44.8% [2.5 µM] | 46.3% [2.5 µM] | 38.1% [2.5 µM] | -12.8% [2.5 µM] (active) | 38.6% [2.5 µM] | 60% [2.5 µM] | 11.2% [2.5 µM] | 59.8% [2.5 µM] | 26.9% [2.5 µM] | 26.8% [2.5 µM] | 14.1% [2.5 µM] | 19.7% [2.5 µM] | 73.9% [2.5 µM] | 56.2% [2.5 µM] | 57.2% [2.5 µM] | 58.1% [2.5 µM] | 56.3% [2.5 µM] | 22% [2.5 µM] | 70.8% [2.5 µM] |
| COC(=O)[C@H](Cc1ccc(O)cc1)NC(=O)[C@@H](OC)[C@@H]1Cc2cc3cc(OC4CC(OC5CC(O)C(O)C(C)O5)C(O)C(C)O4)c(C)c(O)c3c(O)c2C(=O)[C@H]1OC1CC(OC2CC(OC3CC(C)(O)C(O)C(C)O3)C(O)C(C)O2)C(O)C(C)O1 (stereo not given in full) | 15.8% | 7.28% (active) | -43% (active) | 19.5% | -71.5% (active) | 20.7% | 7.09% (active) | -27.1% (active) | 2.42% (active) | -20.2% (active) | 47.5% | 3.68% (active) | -52.5% (active) | 8.72% (active) | 7.18% (active) | 13.4% | -53.3% (active) | -53.1% (active) | -31.2% (active) | -26.6% (active) |
| C/C(=C(/c1ccc(Cl)cc1)c1ccc(OCCN2CCCCCC2)cc1)c1ccccc1 | 83.5% | 22.7% | 81.7% | 86.9% | 81.4% | 93% | 86.4% | 72.4% | 92.2% | 81.4% | 20.3% | 8.45% (active) | 88.4% | 88.4% | 73.1% | 69.3% | 69.5% | 90% | 62.6% | 88% |
| C[C@@H](Oc1cc(-n2cnc3ccc(CN4CCN(C)CC4)cc32)sc1C(N)=O)c1ccccc1C(F)(F)F | 2.67% (active) | 6.08% (active) | 21% | 27.2% | 16.5% | 31.6% | 32.7% | -22.1% (active) | -25.5% (active) | 15.7% | 6.53% (active) | 4.62% (active) | -5.55% (active) | 26.1% | 29.1% | 32.9% | 4.6% (active) | 51.1% | 4.53% (active) | 38% |
| CCN(CC)CCOc1ccc(/C(=C(\C)c2ccc(Cl)cc2)c2ccc(Cl)cc2)cc1 | 97.2% | 7.09% (active) | 87.2% | 84.3% | 51.2% | 80.7% | 65.2% | 67% | 96.1% | 71% | 21.7% | 8.96% (active) | 116% | 79.3% | 54% | 70.7% | 38% | 88.4% | 35.4% | 75.6% |
| CCCCCc1ccc(C)cc1OC(=O)CCl | 109% | 98.8% | 90.9% | 110% | 103% | 105% | 102% | 112% | 107% | 111% | 110% | 100% | 90% | 105% | 101% | 88.4% | 103% | 113% | 106% | 113% |
| Cc1cccc(Cl)c1NC(=O)c1cnc(Nc2cc(N3CCOCC3)cc(S(C)(=O)=O)c2)s1 | -41.1% (active) | 6.1% (active) | 42.2% | 9.71% (active) | -34.8% (active) | 25.4% | 53.8% | 2.23% (active) | 43.2% | 42.4% | 43.3% | -68% (active) | -50.1% (active) | 40.5% | 50% | 44.3% | 57.9% | 41.3% | -58.4% (active) | 52.6% |
| COc1ccc(C(=O)c2cc(OC)c(OC)c(OC)c2)cc1/C=C/C(=O)c1ccc(F)cc1 | 85.5% | 9.61% (active) | 65.6% | 68.4% | 88.3% | 77% | 84.3% | 51.8% | 86.6% | 72.5% | 23.9% | 13.6% | 58.7% | 71.3% | 34.1% | 76.7% | 57% | 45.5% | -56.5% (active) | 13.1% |
| COc1ccc(Cc2cc(-c3ccccc3C)n[nH]c2=O)cc1 | 93.2% | 110% | 154% | 84.6% | 99.2% | 85% | 116% | 97.8% | 119% | 115% | 107% | 98.1% | 72.7% | 87.1% | 100% | 81.7% | 99.2% | 94.8% | 109% | 106% |
